This passage reports PBM binding z-score results from the supplement of paper PMC6555819.

For the experiment, the system named is VDR:RXRa (NR concentration 270 nM, RXRa partner concentration 90 nM). The experiment in a line: PBM binding z-score (relative to random genomic background probes); higher = stronger binding; sequences stand for … in GC…GCGATTGACAGCGTAGAATGAAGG
The protocol: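 Protein-binding microarray (Agilent 4x180K custom design, double-stranded 60-nt probes: 5' GC cap, 34-nt variable region, 24-nt constant primer region; full probe sequence given). Purified or IVT nuclear receptor:RXRα heterodimers (3:1 NR:RXRα, mostly 270:90 nM) or homodimers were incubated for 1 h in PBS with 2% milk and no ligand, then detected with Alexa488 antibodies. Fluorescence from o1-orientation probes (~5 replicates averaged) was converted to z-scores against 500 random hg19 background probes. Variable regions are seed direct-repeat (DR0–DR5) sites, all their single-nucleotide variants and half-site ablations.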
With CCGACTGGGCCAAGGTCATTGATCAGTCAAAGCA, the PBM binding z-score turned out to be 3. In the case of TTACCAAGGAGAAGGTCGTTGATCCCTCTGTAGA it was 0.838. In the case of ATACCACGGTGATCGTGAGGTCGTTGATACTAAC it was 1.93. ATCTCTTGGTAACCAAGTTCAGTGAATGCCGAAC came in with a PBM binding z-score of 2.38.

Turning to CTACCAAGGTGAACAAGATCGTTGATTACTATTC, the PBM binding z-score turned out to be 1.31. For ATCTCTAGGTAAAGATAATTCAGTGAATGCAAAT, the PBM binding z-score was determined as 0.0441. With CGAACGAGGGCATGATTTGATAGCAAATGCCGAT the figure was 0.55; with CCTAGCAGGCCAGGGTCAATCAAGCATTTCGCTT, 2.86. CCTACTGGGCCATTCAGAAGTCATTGATCATATG gave a PBM binding z-score of -0.356. In the case of ATACCAAGGTGATCGTGAGATCGTTGATACTAAC it was 0.19. With CCTCGCAGGACAACAGGAGGTCAGAGCTGCCAGA the figure was 1.42; with CGGACTAGGTCATTGACAGGACAGTGAATAGTAA, 2; with GCTGCTAGGTCAGCTGATGGTCAGCTAAAGCTCG, -0.126.

Take CCTTACGGGTCACTCGAGGTTATAGCATCGGAGT: the PBM binding z-score turned out to be 5.11. In the case of CCTACTGGGCCAAACGTCATTGATTCCAATGCTC it was -0.204. ACTAGCAGCCCAAGGGTCACTCAAGATTAGTCCG registered a PBM binding z-score of 2.6. In the case of CCAGACAGGTGAAAGGTAACACAGTCTGGTACGC it was 0.959. In the case of TCAATTAGTTGAAGGGCAACCGACGAGTCCGTTT it was 0.667; in that of AGGATGAGGTTATACGTAGATCAGGGAAGAAAGT, 1.66; in that of ACTATTAGTTGACTTTGGGCAACCGATACGACGC, 0.238. With ATCGAAAGGTCGTGAGGTTAGTATACAGAAAGGC the figure was 4.66; with CCTATTAGTTGACCATAAGGGCAACCGGAGCTCG, 0.682; with TATTGTAGATCAATAGAGGTTAAGAAAGTGCGCT, 1.91. As for CCTCGGAGGACAACAAGAGGTCAGAGCTGCCAGA, the PBM binding z-score stood at 2.88. In the case of CCTCGGAGGACAACAGGAGGTCAGACCTGCCAGA it was 1.95.

The sequence TCTAGTTGGTCAAAGGTCACACAGTCGAAATGCG displayed a PBM binding z-score of 5.68. In turn, TCATATAGGTAAACAGGTGAACGTCCGTAAGTTA came in with a PBM binding z-score of 1.19. In the case of ATCTCTAGGTAAAAGTTCCGTGAATCCCGAGGAT it was -0.0559; in that of GGAACAAGGGCATTCGAGTTGATAGCATGGCGAT, 3.12; in that of ACTGGCAGGCCAAGGGTCACTCAAGATTAGTCCG, 2.69. For the sequence CCTACTGGGCCATCAAGTCATTGATATCAACGTT, the PBM binding z-score is -0.0971.

The sequence ACTAGCAGGCCAAGGGGCACTCAAGATTAGTCCG gave a PBM binding z-score of -0.375.

As for GCTCGGTGGACAAGGTCAGAGCTTTGTCCGTAGA, the PBM binding z-score is 1.48.

ATCGGAAGGTCGAAGGTGAGTATACCCACCCGAA yielded a PBM binding z-score of 1.5. In turn, ATCTCCAGGTAACCAAGTTCAGTGAATGCCGAAC yielded a PBM binding z-score of 4.4. In the case of CCTGCTAGGTCATAGTCAGCTAATCTACAGTATG it was 1.28. With TCCGCTAGGTCAACGATGGTCAGCTAATCTGCTA the figure was 1.45; with CCGACTGGGGCATACGGTTACCATAAGCCAGCCC, -0.577; with CTCGAAAGGTCGGTTCAGGTGAGTATACGGATAA, 2.71. With ACTATTAGTTGAGACGAGGGCAACCGTTAGGTTG the figure was 0.546.
